Pf growth 48h – Primary qHTS for delayed death inhibitors of the malarial parasite plastid, 48 hour incubation | P. falciparum luciferase growth in erythrocytes, 48 h | actives 5.9% (n = 310,000) | Potency, µM (titrated, usually from 28.7 µM), for the others: top-dose activity change, negative = inhibition, hits mostly inhibitors | AID 504832, 2011; note: potency is the fitted concentration of half-maximal effect; % is set by controls: 0 for no effect and ±100 for the full control effect
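Cell-based growth assay: transgenic P. falciparum expressing firefly luciferase, cultured in red cells within RPMI 1640 containing 0.5% w/v Albumax, 24 mM bicarbonate and gentamycin. A drop in luciferase activity indicates inhibition.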
Pf growth 96h – Primary qHTS for delayed death inhibitors of the malarial parasite plastid, 96 hour incubation | P. falciparum luciferase reporter growth, 96 h | AID 504834, 2011 | Potency, µM (doses to about 28.7 µM), for inactives: top-dose activity change, negative = inhibition, hits mostly inhibitors | actives 6.9% (n = 320,000); note: potency is the fitted concentration of half-maximal effect; % is set by controls: 0 for no effect and ±100 for the full control effect
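Two-generation exposure (96 h) targets delayed-death phenotype. Reporter parasites carrying integrated firefly luciferase, in red cells at 2% hematocrit and 0.05% parasitemia final, kept at 37 C, 5% CO2; luminescence loss indicates inhibition.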
Shiga inhibitor – A qHTS for Small Molecule Inhibitors of Shiga Toxin | Vero cells, Shiga toxin protein synthesis inhibition reporter | inhibition, % at 38.7 µM | actives 9.2% (n = 290,000); in the data active = inhibition mostly above about 28%, no sharp cut-off; inactive = mostly below about 43%; note: 0% is about no effect
CHX counter – Cycloheximide Counterscreen for Small Molecule Inhibitors of Shiga Toxin; actives 12% (n = 300,000); AID 2314, 2010; cell reporter, cycloheximide protein synthesis inhibition counterscreen; max response, %; in the data active = max response mostly above about 13%, no sharp cut-off; inactive = mostly below about 14%; note: read at 38.3 µM for the half of the compounds with a filed dose; 0% is about no effect
AMA1-RON2 inh – qHTS for Inhibitors of AMA1-RON; Towards Development of Antimalarial Drug Lead: Primary Screen; Plasmodium falciparum AMA1 (3D7) - RON2 peptide interaction; AlphaScreen AMA1-biotinylated RON2 peptide binding; Potency, µM (top dose mostly 58.2 µM), inactives show at the top dose activity change, negative = inhibition, most hits filed as inhibitors; actives 0.2% (n = 360,000); AID 720542, 2013;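 note: potency is the fitted concentration of half-maximal effect; 0% = vehicle wells and -100% = peptide control; nearly all actives have a fitted effect of over 45% in size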
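AMA1 (3D7) with his tag at 25 nM final met compounds first, then biotinylated RON2 peptide at 25 nM; detection used donor plus acceptor beads, 10 µg/mL apiece, read by AlphaScreen after 30 min at room temperature.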
HCV inhibitor – qHTS Assay for Inhibitors of Hepatitis C Virus (HCV) | actives 3.4% (n = 340,000) | Huh7.5.1 HCVcc-Cre infection, luciferase reporter, 44 h | Potency, µM (highest dose often 41.8 µM), without a hit: top-dose activity change, negative = inhibition, usual class: inhibitors; note: potency is the fitted concentration of half-maximal effect; % is set by controls: 0 for no effect and ±100 for the full control effect
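Whole-lifecycle infectious HCVcc-Cre system; cells 1,000/well, compound then virus (~0.5 moi) added 4 h after plating, 44 h culture. Luciferase read 15 sec following 15 min substrate incubation, room temp.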
An asterisk follows results filed as active; [ ] = dose if it differs, or a comment. A selection: hits, their analogues and other compounds. The true share with any hit is near 21%. Unless noted, calls come from the whole dose curve; as a rule, active = well fitted curve in the direction sought with a large enough effect; inconclusive = small, poorly fitted or top-dose-only effect, or another doubt; inactive = no such curve, though single readings can be large; an effect the other way counts as inactive or inconclusive.

Results for COc1cc(/C=N/N2CCN(c3ccccc3OC)CC2)ccc1O ?
Pf growth 48h: 15.0%; Pf growth 96h: 3.4%; Shiga inhibitor: active; CHX counter: 25.6*; AMA1-RON2 inh: -16.3%; HCV inhibitor: 7.1%

How did O=C(C1CC1)N1N=C(c2ccc(F)cc2)CC1(O)C(F)(F)F (centres undefined) do in these assays?
Pf growth 48h: 13.5%; Pf growth 96h: 11.7µM*; CHX counter: 0.1; AMA1-RON2 inh: -4.1%; HCV inhibitor: -13.7%

What do the screens show for `O=C(CSc1nc2ccccc2o1)Nc1ccccc1N1CCOCC1`?
Pf growth 96h: inconclusive; Shiga inhibitor: 24.3; CHX counter: -0.1; AMA1-RON2 inh: 9.1%; HCV inhibitor: -3.2%

What do the screens show for `N#CC1=C(N)N2C(=C(C#N)C1c1cccc(Br)c1)Nc1ccccc12` (centres undefined)?
Pf growth 48h: 8.4%; Pf growth 96h: inconclusive; Shiga inhibitor: 14.5; CHX counter: 0.2; AMA1-RON2 inh: 10.5%; HCV inhibitor: inconclusive

Results for O=c1ccc(-c2ccccc2)nn1Cc1ccc(F)cc1Cl ?
Pf growth 48h: -12.4%; Pf growth 96h: -6.4%; Shiga inhibitor: -2.4; CHX counter: -2.0; AMA1-RON2 inh: 15.5%; HCV inhibitor: -22.1%

What do the screens show for `O=C(NCc1nnc(SCC(=O)N2CCC(Cc3ccccc3)CC2)o1)c1ccccc1F`?
Pf growth 48h: 8.8%; Pf growth 96h: 13.1µM*; Shiga inhibitor: -0.9; CHX counter: 5.7; AMA1-RON2 inh: -4.6%; HCV inhibitor: inconclusive

Results for CCOc1cc(C2CC(=O)c3c(ccc4ccccc34)N2)ccc1O (centres undefined) ?
Pf growth 48h: 0.6%; Pf growth 96h: 1.04µM*; Shiga inhibitor: -17.1; CHX counter: -2.0; AMA1-RON2 inh: -4.3%; HCV inhibitor: -17.9%

How did COc1ccc(C(=O)Nc2nnc(SCC(=O)NCc3ccco3)s2)c(OC)c1 do in these assays?
Pf growth 48h: 94.4%; Pf growth 96h: 16.4%; Shiga inhibitor: 32.8*; CHX counter: 34.6*; AMA1-RON2 inh: -1.3%; HCV inhibitor: inconclusive

Results for COCCN(CCOC)c1ncnc2c1cnn2-c1ccc(Cl)cc1 ?
Pf growth 48h: 106.6%; Pf growth 96h: 0.0%; Shiga inhibitor: 76.3*; CHX counter: 59.6*; AMA1-RON2 inh: 8.1%; HCV inhibitor: inconclusive

Results for O=C(Nc1ccc2c(c1)OCCO2)C(=O)c1c[nH]c2ccccc12 ?
Pf growth 48h: 97.4%; Pf growth 96h: 27.4%; Shiga inhibitor: 20.8*; CHX counter: 28.9; AMA1-RON2 inh: 11.6%; HCV inhibitor: inconclusive

How did COc1ccc(C(=O)C(O)C(c2ccc(C)cc2)N2CCOCC2)cc1OC (centres undefined) do in these assays?
Pf growth 48h: 2.4%; Pf growth 96h: 3.1%; Shiga inhibitor: 24.9; CHX counter: -1.7; AMA1-RON2 inh: 0.2%; HCV inhibitor: -8.2%

How did COc1ccc(CCn2c(C)cc(C(=O)COC(=O)c3ccc(NC(=O)CC#N)cc3)c2C)cc1 do in these assays?
Pf growth 48h: inconclusive; Pf growth 96h: inconclusive; Shiga inhibitor: -1.0; CHX counter: -3.7; AMA1-RON2 inh: -1.1%; HCV inhibitor: -0.1%

How did COc1cc(/C=N\NC(=O)CC#N)ccc1OC/C=C/c1ccccc1 do in these assays?
Pf growth 48h: -21.1%; Pf growth 96h: -14.5%; Shiga inhibitor: 0.6; CHX counter: -1.0; AMA1-RON2 inh: 68.6%; HCV inhibitor: inconclusive

How did CCn1cnc2cc(NS(=O)(=O)c3ccc(OC)c(OC)c3)ccc21 do in these assays?
Pf growth 48h: -1.9%; Pf growth 96h: 1.1%; Shiga inhibitor: -4.9; CHX counter: -1.8; AMA1-RON2 inh: -4.1%; HCV inhibitor: 14.0%

What do the screens show for `CC12CCC(O)CC1=CCC1C2CCC2(C)C3=NN=CC3CC12` (centres undefined)?
AMA1-RON2 inh: -10.1%; HCV inhibitor: 9.9%

Results for C(=C\c1ccccn1)/c1cccnc1 ?
Pf growth 48h: 104.5%; Pf growth 96h: 107.3%; Shiga inhibitor: 66.7*; CHX counter: 21.2*

Screening data (PubChem)
